hcDAF-12 act: activators of H. contortus DAF-12 nuclear receptor | activation, % at 6.8 µM | HEK293 hcDAF-12 lit1-tk-luc reporter, luminescence; 0% DMSO, 100% Δ7-dafachronic acid | hit rate 1.4% among 370,000 | AID 652067;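 active means activation above the mean of all tested compounds plus 3 SD, cut at about 5.5% in these data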;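 further: 100% = response to 3 µM Δ7-dafachronic acid high control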
ssDAF12 agonist: activators of S. stercoralis DAF-12 nuclear receptor | AID 652126 | HEK293 ssDAF-12/GRIP1 lit1-tk-luc reporter, luminescence; % of 3 µM dafachronic acid response | activation, % at 6.8 µM | hit rate 1% among 370,000;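 active means activation above the mean over all tested compounds plus 3 SD, cut at about 0.9% in these data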;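 further: 0% = DMSO-only wells and 100% = 3 µM delta7-dafachronic acid wells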
SMARCA2 activ: SMARCA2 function activation, primary screen; MG213 cells, MMTV-luciferase reporter, dexamethasone, overnight; activation, % at 9.1 µM; hit rate 1% among 370,000; AID 652017; in the data active means activation above about 7.8%;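 further: 0% = vehicle wells and 100% = reference activator wells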
DAX1 inh-1: inhibitors of DAX1 repression of SF-1 activated StAR promoter; HEK293T StAR-luciferase reporter, SF-1/DAX-1 repression relief; inhibition, % at 6.8 µM; hit rate 1.1% among 370,000;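 active means inhibition above the mean over all tested compounds plus 3 SD, cut at about 3.6% in these data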;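 further: 0% = DAX-1 cells with DMSO and 100% = cells lacking DAX-1 with DMSO; higher inhibition means more luminescence from relief of DAX-1 repression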
hgDAF12 agonist: activates the H. glycines DAF-12 receptor ligand-binding domain | HEK293 GAL4-hgDAF12 UAS-luciferase reporter, agonist luminescence; normalized to butyrate control | hit rate 1.8% among 370,000 | AID 687014 | activation, % at 6.8 µM;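 active means activation above a cutoff set at the mean of all screened compounds plus 3 SD, cut at about 10% in these data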;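 further: 0% = DMSO wells and 100% = sodium butyrate wells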
DAX1 inh-2: inhibitors of human orphan nuclear receptor DAX1 (NR0B1); P51843; HEK293 Gal4-DAX1 luciferase reporter, luminescence; inhibition, % at 6.75 µM; hit rate 0.99% among 340,000;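 active means inhibition above the mean over all tested compounds plus 3 SD, cut at about 4.2% in these data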;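 further: 0% = DAX1-transfected cells with DMSO and 100% = empty-vector control cells with DMSO; inhibition shows as a rise in luminescence from relieved DAX1 repression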
Target sequence (P51843 207-470 limits assumed): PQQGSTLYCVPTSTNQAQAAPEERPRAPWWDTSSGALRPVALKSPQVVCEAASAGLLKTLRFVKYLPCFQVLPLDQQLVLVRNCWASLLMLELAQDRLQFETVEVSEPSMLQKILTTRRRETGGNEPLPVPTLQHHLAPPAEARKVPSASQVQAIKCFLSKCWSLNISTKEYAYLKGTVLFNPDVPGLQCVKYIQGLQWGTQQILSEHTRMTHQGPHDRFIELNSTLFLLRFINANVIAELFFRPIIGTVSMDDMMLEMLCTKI
DAX1 conf: NR0B1 (human) inhibition, confirmation | inhibition, % at 6.8 µM | HEK293T StAR-promoter luciferase reporter, SF-1/DAX-1 repression | AID 652134 | hit rate 87% among 2,400 | shares compounds with DAX1 inh-1;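 active means inhibition above the average of every tested compound plus 3 SD, cut at about 3.8% in these data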;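 further: 0% = DAX-1 cells with DMSO and 100% = no DAX-1 control cells with DMSO; active compounds raise luminescence by relieving repression of the StAR reporter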
Target sequence (P51843 whole entry, looked up): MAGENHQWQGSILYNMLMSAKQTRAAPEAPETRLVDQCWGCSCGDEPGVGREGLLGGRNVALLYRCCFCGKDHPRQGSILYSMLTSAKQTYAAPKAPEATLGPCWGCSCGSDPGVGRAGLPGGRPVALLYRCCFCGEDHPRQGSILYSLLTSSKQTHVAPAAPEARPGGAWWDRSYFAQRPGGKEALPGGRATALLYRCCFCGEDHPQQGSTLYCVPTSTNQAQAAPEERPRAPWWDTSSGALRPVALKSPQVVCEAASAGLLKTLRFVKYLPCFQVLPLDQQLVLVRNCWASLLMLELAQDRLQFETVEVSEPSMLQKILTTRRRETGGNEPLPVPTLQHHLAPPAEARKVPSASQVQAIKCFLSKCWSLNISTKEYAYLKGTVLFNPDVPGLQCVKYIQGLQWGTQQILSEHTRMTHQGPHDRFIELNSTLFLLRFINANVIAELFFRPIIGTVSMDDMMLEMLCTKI
SF1 mutant ctr: nonselective inhibitor or artifact in SF-1 mutant DAX1 counter-screen. inhibition, % at 6.8 µM. AID 652136. HEK293 StAR-luciferase, SF-1 AF2 mutant, luminescence. hit rate 78% among 2,400. shares compounds with DAX1 inh-1;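 active means inhibition above the mean of all tested compounds plus 3 SD, cut at about 3% in these data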;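 further: 0% = DAX-1 transfected cells with DMSO and 100% = cells without DAX-1 with DMSO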
SMARCA2 conf: SMARCA2 activation, confirmation screen; MG213 cells, MMTV-luciferase with dexamethasone, luminescence, overnight; MG213 cells expressing E1A, Rb sequestered; DMSO wells 0%, reference activator 100%; shares compounds with SMARCA2 activ; hit rate 30% among 3,500; AID 652260; activation, % at 9.1 µM;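 active means activation above its plate's cutoff, the mean activation of tested wells plus 3 SD, cut at about 7.9% in these data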
GAL4-VP16 Luc: GAL4-VP16 reporter activation counter-screen; shares compounds with SMARCA2 activ; HEK293 GAL4-VP16 pG5luc reporter, luciferase luminescence; scaled: DMSO wells 0%, SAHA wells 100%; activation, % at 9.1 µM; hit rate 41% among 3,500; AID 686939;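 active means activation above the solvent-only control well mean plus 3 SD, averaged across control plates, cut at about 5.2% in these data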
LXRb hcDAF ctr: counter-screen for hcDAF-12 agonists: agonists of human LXR-beta; 3,400 tested, under 10 active; activation, % at 6.8 µM; HEK293 Gal4-LXR tk-luc reporter, luminescence, 24 h; normalized: DMSO 0%, positive control 100%; shares compounds with hcDAF-12 act;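 active means mean percent activation of the reporter above a cutoff set as the average over tested compounds plus their standard deviation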
hcDAF12 ag: confirmation of H. contortus DAF-12 agonists | HEK293 hcDAF-12 lit1-tk-luc reporter, luminescence; % of Δ7-dafachronic acid response | shares compounds with hcDAF-12 act | hit rate 61% among 3,400 | activation, % at 6.8 µM | AID 743032;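 active means mean activation across triplicate tests above the threshold derived from the earlier primary screen, cut at about 5.5% in these data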;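 further: 0% = DMSO only wells and 100% = 3 µM Δ7-dafachronic acid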
hgDAF12 ag: hgDAF-12 agonism, confirmation assay | hit rate 80% among 3,300 | activation, % at 6.8 µM | shares compounds with hgDAF12 agonist | HEK293 GAL4-hgDAF12 luciferase reporter, agonist mode; percent of butyrate response | AID 743050;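 active means mean activation over triplicate wells above the hit cutoff derived from the earlier primary screen, cut at about 11% in these data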;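 further: 0% = DMSO low control and 100% = 2 mM sodium butyrate high control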
LXR ag 2: LXR-beta agonism as DAF-12 counter-screen; shares compounds with hgDAF12 agonist; HEK293 Gal4-LXR luciferase reporter, 24 h; activation, % at 6.8 µM; 3,300 tested, under 10 active; AID 743051;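 active means mean activation of the triplicate above a set limit carried over from the primary screen, none filed active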
Active calls of the source: *; . = not tested or not shown. Only some compounds are listed: those with a hit (about 4.8% of all), similar ones and a draw of the others.

SMILES	hcDAF-12 act	ssDAF12 agonist	SMARCA2 activ	DAX1 inh-1	hgDAF12 agonist	DAX1 inh-2	DAX1 conf	SF1 mutant ctr	others
COc1ccc2c(c1)/C(=C/c1cnc[nH]1)C(=O)N2	4	1.1*	17*	-3	0	-3	.	.	SMARCA2 conf=11*;GAL4-VP16 Luc=2
Cc1ccc(N2C(=O)NC(=O)/C(=C/c3ccc(OC(=O)c4cccs4)cc3)C2=O)cc1	-2	-1	-4	1	2	1	.	.
CN(C)C(=O)Oc1cccc2c(OC(=O)N(C)C)cccc12	-1	-1	-3	1	-1	0	.	.
CCOC(=O)[C@]12Cc3ccccc3[C@H]1N(CCC(=O)OC)C(=O)c1cc(OC)ccc12	2	-1	-1	7.2*	-1	.	4.1*	9.3*
COc1cccc(-n2c(=S)[nH]c3ccccc3c2=O)c1	3	-2	-2	-1	0	-1	.	.
O=C1C=C(N2CC2)c2ccccc2C1=O	2	0	-3	-3	-4	1	.	.
ClCCN(CCCl)c1ccc(-n2cnc3c(Cl)ncnc32)cc1	0	0	16*	0	5	0	.	.	SMARCA2 conf=-3;GAL4-VP16 Luc=0
N#Cc1ccc2nc(-c3ccc(CN4CCC(n5nnc6ccccc65)CC4)cc3)c(-c3ccccc3)nc2c1	-3	-2	-6	-3	4	.	.	.
c1ccc2c(CN3CCCCC3)c[nH]c2c1	2	0	-5	1	3	-1	.	.
CC(C)C(NC(=O)C(C(C)C)N(C)C)C(=O)N(C)C(C(=O)N1CCCC1C(=O)N1CCCC1C(=O)NCc1ccccc1)C(C)C (stereo not given)	0	0	-2	5.4*	-7	1	21*	-7
COC1CCC(OC2CC(C3(C)CCC4(CC(O)C(C)C(C(C)/C=C(\C)C(=O)C(C)CC(C)C(=O)O)O4)O3)OC3(OC(C4OC(O)(CO)C(C)CC4C)CC3C)C2C)OC1C (stereo not given)	-1	-1	-6	9.6*	-3	0	-9	-12
CCn1c(O)c(/C=N/NC(=O)c2ccccc2)c(=O)n(CC)c1=S	2	0	8.1*	0	4	.	.	.	SMARCA2 conf=5;GAL4-VP16 Luc=2
CC(C)C[C@@H]1COc2cccc(N3CCN(C)CC3)c2S(=O)(=O)N1	0	-1	-4	-2	2	.	.	.
Cn1cc(P(=S)(c2ccccc2)c2ccccc2)c2ccccc21	2	-1	.	.	0	.	.	.
Cc1ccc2c(c1)NP(=S)(Oc1ccccc1)N2 (stereo not given)	7.5*	1.0*	10*	8.0*	12*	4.5*	6.5*	2.9*	SMARCA2 conf=1;GAL4-VP16 Luc=3;LXRb hcDAF ctr=0;hcDAF12 ag=3
CCOC(=O)CC[C@@H]1CC[C@]2(CCCN(Cc3ccncc3)C2)O1	-1	-1	-5	0	0	.	.	.
O=c1[nH]cnc2nc(-c3ccc(N(CCCl)CCCl)cc3)[nH]c12	2	-1	6	5.5*	8	1	11*	0
CN(C)C(=O)Oc1ccc(OC(=O)N(C)C)cc1	0	-1	4	0	2	0	.	.
O=c1c2ccccc2nc(/C=C/c2ccc([N+](=O)[O-])o2)n1-c1ccc(O)cc1	-2	-1	9.5*	-1	-8	.	.	.	SMARCA2 conf=-14;GAL4-VP16 Luc=1
O=C1c2ccccc2-c2cccc3cccc1c23	3	0	8.6*	3	8	0	.	.	SMARCA2 conf=9.5*;GAL4-VP16 Luc=2
C[C@H](NC(=O)OCc1ccccc1)[P+](=O)O	-1	-1	-1	-1	4	.	.	.
O=C(NC1CCCCC1)N1Cc2cc(Br)ccc2-n2nncc2C1	-2	-1	0	2	1	.	.	.
CCN(CC)C(=O)c1ccc(NC(=O)Nc2ccccc2F)cc1	5	0	4	6.5*	11*	-5	8.9*	4.2*
CCC(C)N1C(=O)/C(=C\c2cc3c4c(c2)CCCN4CCC3)C(=O)NC1=S (stereo not given)	0	-1	-2	0	2	0	.	.
O=C(N/N=C/c1c(O)n(C2CCCCC2)c(=S)[nH]c1=O)c1ccccc1	2	-1	2	4.8*	6	0	3	2
COCCOC(=O)C1=C(C)OC(N)=C(C(=O)OC)C12C(=O)Nc1ccccc12 (stereo not given)	3	1	-4	0	1	0	.	.
N=C1c2ccccc2CN1CC(=O)c1ccccc1	23*	2.6*	3	7.0*	20*	2	11*	7.2*	LXRb hcDAF ctr=1;hcDAF12 ag=7.3*;hgDAF12 ag=24*;LXR ag 2=1
CNC(=O)Oc1ccc(-c2cn3cc(Cl)ccc3n2)cc1	6.4*	1.6*	6	6.1*	14*	-1	9.8*	3.5*	hgDAF12 ag=21*;LXR ag 2=1
c1ccc2oc(-c3ccc4c(c3)CNCc3cnnn3-4)cc2c1	0	0	7	5.0*	9	.	7.0*	4.6*
O=C(CN1CCCCC1)c1cccc(Br)c1	-1	-1	0	0	-1	1	.	.
